Test results reported in PubChem BioAssay AID651903 (Broad Institute, 2012).
Among all 22,000 compounds or so, about 1,100 (5%) were called active. The sample holds actives, similar compounds and a random draw of the others, so the mix is not that of the screen. Values without a mark were called inactive. Cut-off read from the data, not from the text of the source: active = activity score above about 55%; inconclusive = no clear call, values can overlap the other calls; inactive = below that.

test: inhibitors of intracellular Trypanosoma cruzi, primary screen, cell-based, plate reader, single point, set 2 (AID 651903); details: intracellular Trypanosoma cruzi in host cells, at 5.01 µM, active compounds read high;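 note: parasites and compound incubated about four days before reading; 0% = median of neutral control wells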

SMILES	activity score (inhibition)
C[C@H](CO)N1C[C@H](C)[C@H](CN(C)Cc2ccncc2)Oc2ccc(NS(=O)(=O)c3ccc(F)cc3)cc2CC1=O	-4.01%
C[C@H]1CN([C@@H](C)CO)C(=O)Cc2cc(NC(=O)Nc3ccc(F)cc3)ccc2O[C@H]1CN(C)S(=O)(=O)c1ccccc1	10.9%
Cc1cccc(S(=O)(=O)N(C)C[C@@H]2OCc3cnnn3CCCC(=O)N([C@H](C)CO)C[C@@H]2C)c1	5.66%
C[C@@H]1CN([C@H](C)CO)C(=O)c2cccc(NC(=O)CCCCCC(=O)Nc3ccccc3N)c2O[C@H]1CN(C)CC1CCCCC1	62.4% (active)
C[C@H](CO)N1C[C@H](C)[C@@H](CN(C)Cc2ccccc2)Oc2c(NC(=O)CCCCCC(=O)Nc3ccccc3N)cccc2C1=O	75.8% (active)
Cc1ccc(S(=O)(=O)Nc2cccc3c2O[C@H](CN(C)C(=O)Nc2ccc(C(F)(F)F)cc2)[C@@H](C)CN([C@@H](C)CO)C3=O)cc1	-14.4%
C[C@H](CO)N1C[C@H](C)[C@@H](CN(C)S(=O)(=O)c2ccccc2)Oc2c(NS(=O)(=O)c3cn(C)cn3)cccc2C1=O	-8.44%
C[C@H](CO)N1C[C@H](C)[C@H](CN(C)C(=O)NC2CCCC2)Oc2ncc(-c3ccc(F)cc3)cc2C1=O	6.58%
Cc1cc(C(=O)Nc2cccc3c2O[C@@H](CN(C)S(=O)(=O)c2ccc(F)cc2)[C@@H](C)CN([C@H](C)CO)C3=O)n(C)n1	32.3%
C[C@@H]1CN([C@@H](C)CO)C(=O)Cc2cc(NC(=O)Cc3ccccc3)ccc2O[C@@H]1CN(C)Cc1ccc2c(c1)OCO2	32.2%
C[C@H]1CN([C@@H](C)CO)C(=O)c2cccc(NS(=O)(=O)c3ccccc3)c2O[C@@H]1CN(C)S(=O)(=O)c1cn(C)cn1	-19.1%
C[C@H](CO)N1C[C@H](C)[C@H](CN(C)C(=O)Nc2ccccc2)Oc2c(NC(=O)Nc3ccc(C(F)(F)F)cc3)cccc2C1=O	70.2% (active)
Cc1noc(C)c1NC(=O)Nc1ccc2c(c1)C(=O)N([C@H](C)CO)C[C@H](C)[C@@H](CN(C)C(=O)Nc1ccccc1)O2	-16.8%
C[C@@H]1CN([C@H](C)CO)C(=O)Cc2cc(NC(=O)Cc3cn(C)c4ccccc34)ccc2O[C@@H]1CN(C)S(=O)(=O)c1ccccc1	47.8%
C[C@H](CO)N1C[C@H](C)[C@@H](CN(C)Cc2ccccc2)Oc2ccc(NC(=O)Nc3ccc4c(c3)OCO4)cc2C1=O	-2%
COc1ccc(S(=O)(=O)Nc2ccc3c(c2)C(=O)N([C@H](C)CO)C[C@H](C)[C@H](CN(C)Cc2ccc(C(F)(F)F)cc2)O3)cc1	24.5%
C[C@H]1CN([C@@H](C)CO)C(=O)c2cccc(NC(=O)Nc3ccccc3)c2O[C@H]1CN(C)Cc1ccc(Oc2ccccc2)cc1	13.5%
C[C@H](CO)N1C[C@H](C)[C@H](CN(C)S(=O)(=O)c2cccs2)Oc2ccc(NS(=O)(=O)c3ccc(Cl)cc3)cc2CC1=O	-17%
C[C@H]1CN([C@@H](C)CO)C(=O)Cc2cc(NC(=O)Cc3cn(C)c4ccccc34)ccc2O[C@@H]1CN(C)Cc1ccccc1	57.4% (active)
CC(C)NC(=O)Nc1ccc2c(c1)C(=O)N([C@H](C)CO)C[C@H](C)[C@@H](CN(C)Cc1ccc(C(F)(F)F)cc1)OCCCC[C@@H](C)O2	-27.7%
C[C@@H]1CN([C@H](C)CO)C(=O)c2cc(NC(=O)Nc3ccccc3)ccc2O[C@H]1CN(C)Cc1ccc(Cl)c(Cl)c1	-34%
C[C@H]1CN([C@@H](C)CO)C(=O)Cc2cc(NC(=O)Nc3ccc4c(c3)OCO4)ccc2O[C@H]1CN(C)Cc1ccc(C(=O)Nc2ccccc2N)cc1	62.8% (active)

SMILES	activity score (inhibition)
COc1ccc(S(=O)(=O)Nc2ccc3c(c2)C(=O)N([C@H](C)CO)C[C@@H](C)[C@@H](CN(C)Cc2ccccc2)O3)cc1	-14.1%
C[C@@H]1CN([C@@H](C)CO)C(=O)c2cccc(NS(=O)(=O)c3ccc(F)cc3)c2O[C@@H]1CN(C)Cc1ccc(C(=O)O)cc1	-4.66%
COc1ccc(CN(C)C[C@@H]2Oc3ccc(NS(=O)(=O)c4cn(C)cn4)cc3C(=O)N([C@@H](C)CO)C[C@H]2C)cc1	-24.5%
C[C@@H]1CN([C@@H](C)CO)C(=O)Cc2cc(NC(=O)Nc3ccc4c(c3)OCO4)ccc2O[C@@H]1CN(C)CC1CCCCC1	78.2% (active)
C[C@@H]1CN([C@@H](C)CO)C(=O)Cc2cc(NC(=O)C3CCCCC3)ccc2O[C@@H]1CN(C)CC1CCCCC1	-4.58%
C[C@H]1CN([C@@H](C)CO)C(=O)Cc2cc(NS(=O)(=O)c3ccc(Cl)cc3)ccc2O[C@@H]1CN(C)S(=O)(=O)c1ccccc1	9.06%
O=C(NO)c1ccc(C(=O)N/N=C/c2ccc([N+](=O)[O-])c(O)c2)cc1	1.55%
C[C@H](CO)N1C[C@H](C)[C@@H](CN(C)C(=O)Nc2ccccc2)Oc2c(NC(=O)CCCCCC(=O)Nc3ccccc3N)cccc2C1=O	-11.7%
C[C@@H]1CN([C@@H](C)CO)C(=O)c2cc(NC(=O)c3ccncc3)ccc2O[C@H]1CN(C)Cc1ccc(C(=O)O)cc1	-2.84%
Cc1ccc(S(=O)(=O)Nc2ccc3c(c2)CC(=O)N([C@@H](C)CO)C[C@H](C)[C@H](CN(C)Cc2ccc(C(=O)Nc4ccccc4N)cc2)O3)cc1	66.2% (active)
C[C@H]1CN([C@@H](C)CO)C(=O)c2cccc(NC(=O)CCCCCC(=O)Nc3ccccc3N)c2O[C@@H]1CN(C)CC1CCCCC1	81.9% (active)
COc1ccc(CN(C)C[C@@H]2Oc3ccc(NC(=O)c4ccncc4)cc3CC(=O)N([C@H](C)CO)C[C@H]2C)cc1	-3.55%
C[C@H]1CN([C@@H](C)CO)C(=O)c2cccc(NC(=O)CCCCCC(=O)Nc3ccccc3N)c2O[C@H]1CN(C)C(=O)Nc1ccccc1	-8.85%
Cc1ccc(CN(C)C[C@@H]2OCc3cnnn3CCCC(=O)N([C@@H](C)CO)C[C@H]2C)cc1	-0.307%
O=C(O)CCCCCCC(=O)NN=C1CCCCCC1	-26.3%
Cc1ccc(S(=O)(=O)N(C)C[C@H]2Oc3c(NC(=O)C4CC4)cccc3C(=O)N([C@@H](C)CO)C[C@@H]2C)cc1	0.737%
C[C@H]1CN([C@@H](C)CO)C(=O)Cc2cc(N(C)C)ccc2O[C@@H]1CN(C)Cc1ccc(-c2ccccc2)cc1	68.2% (active)
CC(C)NC(=O)Nc1cccc2c1O[C@H](CN(C)S(=O)(=O)c1ccccc1)[C@@H](C)CN([C@@H](C)CO)C2=O	0.345%
C[C@H](CO)N1C[C@H](C)[C@H](CN(C)Cc2ccc3c(c2)OCO3)Oc2c(NS(=O)(=O)c3ccccc3)cccc2C1=O	4.5%
C[C@@H]1CN([C@H](C)CO)C(=O)Cc2cc(NC(=O)Nc3ccc4c(c3)OCO4)ccc2O[C@H]1CN(C)Cc1ccc(C(F)(F)F)cc1	64.6% (active)
C[C@H]1CN([C@@H](C)CO)C(=O)c2cc(NC(=O)Nc3ccc4c(c3)OCO4)ccc2O[C@@H]1CN(C)CC1CCCCC1	8.83%
